CHO-K1 Ca antag – M1 antagonist counterscreen hit in parental CHO-K1 cells. AID 602250. 360,000 compounds, 0.6% hits. inhibition, % at 3 µM. ATP-induced calcium, Fluo-8 fluorescence;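 active means inhibition above a per-plate cutoff, the plate's mean sample inhibition plus 3 SD, cut at about 24% in these data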;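 further: 0% = DMSO plus EC80 ATP and 100% = DMSO alone without ATP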
M1 antag – antagonists of human M1 muscarinic receptor; AID 588852; P11229; inhibition, % at 3 µM; 360,000 compounds, 1.3% hits; CHO-K1 hM1, Fluo-8 calcium fluorescence, ACh EC80 antagonist;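 active means percent inhibition above its own plate's cutoff, namely the mean of that plate's compound wells plus 3 SD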;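 further: peak over basal fluorescence ratio during 140 s after agonist addition; 0% = ACh EC80 plus DMSO and 100% = DMSO alone without agonist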
Target sequence (P11229 whole entry, looked up): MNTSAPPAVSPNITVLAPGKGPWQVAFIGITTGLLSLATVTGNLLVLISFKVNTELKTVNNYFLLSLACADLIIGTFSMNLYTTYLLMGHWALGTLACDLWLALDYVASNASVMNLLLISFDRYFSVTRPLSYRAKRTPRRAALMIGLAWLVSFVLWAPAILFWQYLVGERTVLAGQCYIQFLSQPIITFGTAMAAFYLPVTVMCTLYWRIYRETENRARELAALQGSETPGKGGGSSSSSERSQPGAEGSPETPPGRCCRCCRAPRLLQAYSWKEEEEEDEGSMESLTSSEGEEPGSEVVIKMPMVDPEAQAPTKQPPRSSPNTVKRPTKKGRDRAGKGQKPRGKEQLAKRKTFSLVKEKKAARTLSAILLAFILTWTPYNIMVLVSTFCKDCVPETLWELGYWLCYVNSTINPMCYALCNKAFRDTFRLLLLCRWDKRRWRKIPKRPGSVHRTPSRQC
CHO-K1 Ca ag – M1 agonist counterscreen hit in parental CHO-K1 cells | Fluo-8 calcium fluorescence; scaled to maximal ATP response, vehicle zero | activation, % at 3 µM | 360,000 compounds, 0.48% hits; in the data active means activation above about 15%;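 further: untransfected CHO-K1 host cells lacking M1 receptor as counterscreen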
CHRM1 agonist – human M1 muscarinic receptor agonism. 360,000 compounds, 0.33% hits. activation, % at 3 µM. CHO-K1 hM1, Fluo-8 calcium fluorescence, agonist mode; 0% DMSO, 100% acetylcholine EC100;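 active means activation above the run's mean compound activation plus 3 SD, cut at about 16% in these data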;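 further: peak over basal fluorescence ratio within a 140 s kinetic read after compound addition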
CHRM1 PAM – potentiates human M1 receptor response to acetylcholine; P11229; CHO-K1 hM1, Fluo-8 calcium fluorescence, ACh EC20; 0% = ACh EC20, 100% = maximal ACh; activation, % at 3 µM; 360,000 compounds, 0.088% hits; in the data active means activation above about 19%, passing the limit was not always enough
CHO-K1 Ca PAM – counter-screen for M1 PAMs: effect in parental CHO-K1 cells; ATP EC20, Fluo-8 calcium fluorescence; 0% at ATP EC20, 100% at ATP max; activation, % at 3 µM; 360,000 compounds, 0.02% hits; AID 602247;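 active means activation above the run cutoff, the mean activation of all test compounds plus 3 SD, cut at about 40% in these data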;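 further: peak over basal fluorescence ratio in a 140 s read after ATP addition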
* marks the source's active call; other numbers are inactive results; ! = not confirmed by another sample. This is a sample that favours compounds with a hit; in the whole collection about 2.3% have one here.

SMILES | CHO-K1 Ca antag | M1 antag | CHO-K1 Ca ag | CHRM1 agonist | CHRM1 PAM | CHO-K1 Ca PAM
COc1cccc(CN(C)CC(=O)Nc2cccc(S(=O)(=O)N(C)c3ccccc3)c2)c1OC | -17 | 12 | 5 | -5 | -14 | -5
OCC1(CCc2ccccc2)CCCN(C/C=C/c2ccccc2)C1 (stereo not given) | -9 | 35* | 0 | -9 | -25 | -9
COc1cc(-c2nc(C(=O)NCC3CCCO3)cc3c2[nH]c2ccccc23)cc(OC)c1OC (stereo not given) | 5 | 11 | 4 | -3 | -12 | -15
Cc1c(OCC(=O)N2CCN(c3ccccc3)CC2)ccc2c3c(c(=O)oc12)CCCC3 | 25* | -7 | 2 | -2 | 7 | 8
Cc1noc(C)c1NC(=O)N(C)C[C@@H]1Oc2ncc(Br)cc2C(=O)N([C@@H](C)CO)C[C@@H]1C | 4 | 6 | 0 | -5 | -2 | -9
Cc1cc(C(c2ccc(O)cc2)c2cc(C)c(O)cc2C)c(C)cc1O | 4 | 9 | 11 | 42* | 9 | 31
O/N=C/c1cccc[n+]1CCCCCC[n+]1ccccc1/C=N/O | 3 | 45* | 1 | -9 | -22 | 4
O=C(NCCCCNC(=O)c1cccnc1Cl)c1cccnc1Cl | -10 | -10 | 2 | -2 | 7 | 9
O=C(Oc1cccc(C(=S)N2CCOCC2)c1)c1cccc([N+](=O)[O-])c1 | -8 | -1 | 2 | -9 | 2 | 24
O=C(CN1CCC(Cc2ccccc2)CC1)NC(=O)NCc1ccco1 | -17 | -32 | 0 | -3 | 20* | 14
CCOC(=O)Cc1csc(NC(=O)c2sc3nc4ccc(C)cc4cc3c2N)n1 | -13 | -6 | 3 | 0 | 34* | 20
Cc1cc(C)cc(N2C(N)=NC(N)=NC2c2ccccc2F)c1 (stereo not given) | -15 | -18 | 0 | -11 | 9 | 13
O=S(=O)(CCN1CCN(C(c2ccccc2)c2ccccc2)CC1)C(F)(F)F | -14 | 77* | 1 | -14 | -34 | 2
CC(=O)NCCC(=O)Nc1ncc(S(=O)(=O)c2ccc([N+](=O)[O-])cc2)s1 | -1 | 3 | 1 | 1 | 0 | 4
COc1ccc(NC(=O)CSc2nc(C(C)C)nc3c2c(=O)n(C)c(=O)n3C)c(OC)c1 | 7 | -7 | 0 | -1 | 1 | -23
Cc1cc2cc(CNC(=O)c3ccc(S(=O)(=O)N4CCOCC4)cc3)ccc2n1C | -7 | 76* | 2 | -10 | -31 | 20
NC(=O)COc1ccccc1/C=C1/SC(=O)N(CC(=O)N2CCc3ccccc3C2)C1=O | -1 | -5 | 3 | -1 | -5 | 7
CCOC(=O)C1CCCN(Cc2nc(Cc3cccc(F)c3)no2)C1 (stereo not given) | -10 | -3 | 2 | 33* | -8 | 17
CCOC(=O)Cc1csc(NC(=O)c2ccc(NC(C)=O)cc2)n1 | -15 | -4 | 1 | -1 | 6 | 10
CC(=O)Oc1c(/C=C(\C#N)C(N)=O)[nH]c2ccccc12 | 27* | 8 | 8 | 8 | -1 | 9
COCCNC(=O)c1cc2c(=O)[nH]c3ccccc3c2s1 | -4 | 5 | 1 | -1 | 5 | -1
COc1ccccc1C(CNC(=O)C(C)(C)Oc1ccc(Cl)cc1)N1CCCC1 (stereo not given) | 12 | 89* | 1 | -8 | -27 | -2
CCOC(=O)C1CCCN(C(=O)c2ccc(C(F)(F)F)nc2C)CC1 (stereo not given) | 5 | -11 | 0 | -2 | 13 | -16
COc1ccc(NS(=O)(=O)c2cccc(C(=O)N3CCN(C/C=C/c4ccccc4)CC3)c2)cc1 | -7 | 12 | 10 | -1 | -19 | 5
COc1ccc(Cl)cc1S(=O)(=O)n1nnc2ccccc21 | 28* | 9 | 0 | -2 | 2 | 1
SMILES | CHO-K1 Ca antag | M1 antag | CHO-K1 Ca ag | CHRM1 agonist | CHRM1 PAM | CHO-K1 Ca PAM
CCNCCOC(c1ccccc1)c1ccccc1 | -8 | 26* | 1 | -6 | -25 | 15
CC(C)N1CCN(Cc2ccc(OC3CCCC3)cc2)CC1CCO (stereo not given) | -9 | 16 | 2 | -8 | -16 | 18
CCCNC(=O)N(C)C[C@H]1Oc2cc(Br)ccc2S(=O)(=O)N([C@@H](C)CO)C[C@@H]1C | -15 | -18 | 0 | -2 | 11 | 16
CC(C)NS(=O)(=O)c1ccc(CCC(=O)N2CCCC2)cc1 | 24* | 1 | -1 | -3 | 8 | -16
O=C1COc2ccc(S(=O)(=O)CCC(=O)N3CCN(c4ccccc4)CC3)cc2N1 | -11 | -12 | 1 | -1 | 9 | 24
CSc1ccc(Cl)c(C(=O)NNC(=O)c2cccs2)c1 | -10 | -9 | 0 | -3 | 0 | -9
COc1ccc(CCn2nnnc2CN2CCN(C(=O)c3ccco3)CC2)cc1OC | 24* | -5 | 14 | -10 | 9 | -15
COc1ccccc1OCC(=O)Nc1cccc(-c2nnc(-c3ccco3)o2)c1 | 0 | 24* | 5 | -5 | -22 | -11
Cc1ccc([C@@H]2C[C@H]3CN(Cc4cccc(Cl)c4)C(=O)[C@]34CCCN24)o1 | 3 | -15 | 0 | -7 | 10 | -9
CCOC(=O)C1=CCN(S(=O)(=O)c2ccc(C)cc2)C1c1cccc(Br)c1 (stereo not given) | 29* | 11 | 0 | -7 | -5 | -9
CCOC(=O)c1sc(-c2ccc(OC)cc2)cc1N | 28* | -2 | 0 | 4 | 8 | -6
CN(CC(=O)Nc1ccc(F)cc1)C(=O)COC(=O)CN1C(=O)NC2(CCCC2)C1=O | 19 | -12 | 1 | 2 | 18 | 5
CCOC(=O)N1CCN(C(=O)c2ccc(N(Cc3ccccc3Cl)S(C)(=O)=O)cc2)CC1 | 4 | -5 | 0 | 3 | 32* | 7
NS(=O)(=O)c1ccc(NC(=O)CSc2nc(Nc3ccccc3)nc(N3CCOCC3)n2)cc1 | 1 | -5 | 0 | -4 | 9 | -6
CCOc1ccc(CCNC(=O)COC(=O)c2cccc(S(=O)(=O)N(C)C)c2)cc1OCC | 44* | -15 | 1 | -4 | 9 | 15
CCN(CC)P(=O)(Nc1ccc(C)cc1Br)c1ccc(N(C)C)cc1NC(=O)c1ccco1 (stereo not given) | -9 | 13 | 0 | -4 | -1 | 4
O=C(CN1CCN(S(=O)(=O)c2ccccc2)CC1)Nc1ccccc1C(=O)NC1CC1 | -18 | 13 | 7 | -4 | -6 | 13
Cc1cc(OCC(=O)Nc2ccc(CN3CCCCC3)cc2)ccc1Cl | 0 | 50* | 13 | -4 | -31 | 11
O=C(Cn1cc([N+](=O)[O-])cn1)NCc1ccccc1 | 0 | -3 | 2 | -1 | 2 | 12
